# In article PMC4336329 (PLoS ONE, 2015):
# About 2,200 (0.71%) of roughly 310,000 compounds showed an effect of 50% or more. Effects have a minus sign here. Many of the other results were omitted from the sample, so strong results are more common in it than they were.
# Target: human ether-à-go-go-related gene (hERG) potassium channel (human, UniProt Q12809)
# Assay: primary screen, population patch clamp on CHO cells stably expressing hERG; higher = less effect of the substance
# Chain of human ether-à-go-go-related gene (hERG) potassium channel (Q12809 whole entry, looked up): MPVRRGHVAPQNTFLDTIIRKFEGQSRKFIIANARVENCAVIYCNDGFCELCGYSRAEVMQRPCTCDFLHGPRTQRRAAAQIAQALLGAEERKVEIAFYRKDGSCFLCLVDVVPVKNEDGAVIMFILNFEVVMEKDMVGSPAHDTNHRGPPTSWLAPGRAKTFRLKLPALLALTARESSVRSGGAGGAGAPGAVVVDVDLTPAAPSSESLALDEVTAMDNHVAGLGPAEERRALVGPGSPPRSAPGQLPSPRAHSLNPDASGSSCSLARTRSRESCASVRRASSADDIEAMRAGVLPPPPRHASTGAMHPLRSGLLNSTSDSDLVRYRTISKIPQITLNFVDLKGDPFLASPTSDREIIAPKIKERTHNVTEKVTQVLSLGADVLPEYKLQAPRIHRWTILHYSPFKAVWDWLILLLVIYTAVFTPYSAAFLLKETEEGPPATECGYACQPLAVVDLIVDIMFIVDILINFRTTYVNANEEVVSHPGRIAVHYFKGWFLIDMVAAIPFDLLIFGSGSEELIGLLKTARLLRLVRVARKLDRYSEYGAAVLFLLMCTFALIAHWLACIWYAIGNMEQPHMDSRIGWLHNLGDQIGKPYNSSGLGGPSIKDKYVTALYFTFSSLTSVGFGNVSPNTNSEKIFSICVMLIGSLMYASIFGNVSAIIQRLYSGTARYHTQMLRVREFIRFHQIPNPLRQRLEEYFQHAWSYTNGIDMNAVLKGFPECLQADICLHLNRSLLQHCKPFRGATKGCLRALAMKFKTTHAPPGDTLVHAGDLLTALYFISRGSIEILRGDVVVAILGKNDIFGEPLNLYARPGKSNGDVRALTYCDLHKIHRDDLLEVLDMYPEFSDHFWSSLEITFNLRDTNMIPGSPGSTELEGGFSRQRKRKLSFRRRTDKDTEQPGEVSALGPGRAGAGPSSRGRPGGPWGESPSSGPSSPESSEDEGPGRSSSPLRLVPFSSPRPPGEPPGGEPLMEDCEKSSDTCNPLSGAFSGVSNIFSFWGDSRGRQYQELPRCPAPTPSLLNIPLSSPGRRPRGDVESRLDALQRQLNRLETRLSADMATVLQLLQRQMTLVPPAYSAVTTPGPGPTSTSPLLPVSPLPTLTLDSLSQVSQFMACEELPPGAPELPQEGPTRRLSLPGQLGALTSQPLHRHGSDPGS
row,SMILES,"hERG current change (%, negative = inhibition) at 1uM [%]"
1,OCC1(CCOc2ccccc2)CCN(Cc2ccccc2OC(F)F)CC1,-54.4
2,COc1ccc(CC(=O)Nc2ccc(-c3noc(-c4ccccc4OC)n3)cc2)cc1,-11.7
3,O=C(Nc1ccccc1N1CCOCC1)c1ccc([N+](=O)[O-])o1,-1
4,Cc1c(C(=O)N2CCOCC2)[nH]c2ccc(OCc3ccccc3)cc12,-1.19
5,CN(C)CCNC(=O)/C(=C/c1ccc(-c2cccc(Cl)c2)o1)NC(=O)c1ccccc1,-31.4
6,CC1CCCCN1Cc1nc2c(c(=O)n(C)c(=O)n2C)n1Cc1c(F)cccc1Cl (stereo not shown),11.4
7,Nc1ccc(Sc2ccccc2Cl)nc1,0.8
8,CC(NC(=O)Cc1cccs1)c1ccc2c(c1)OCO2 (stereo not shown),-4.41
9,Cl.c1ccc2c(c1)N1CCN=C1N2CCN1CCCCC1,3.76
10,COc1cc(C(=O)NCCOc2ccccc2)cc(OC)c1OC,16.3
11,CC(NC(=O)CSc1nc2ccccc2c(=O)n1CCCO)c1ccccc1 (stereo not shown),-0.931
12,Cc1ccc(OCC(=O)N2CCc3ccccc32)cc1,10.7
13,Nc1nc(N2CCCCC2)nc(N2CCCCC2)n1,-78.5
14,COc1ccc(CNCCc2ccc(Cl)cc2)cc1OCc1ccccc1,-52.2
15,COCCNC(=O)C(c1cccs1)N(C(=O)Cn1nnc2ccccc21)c1ccccc1 (stereo not shown),2.32
16,CCOC(=O)c1c(NC(=O)CN2CCCCC2)sc2c1CCN(C(=O)OCC)C2,2.11
17,Fc1cccc(CCN2CCNC[C@@H]2CC2CCCCC2)c1,1.12
18,CCN(CC)CCSc1nnc2c3cc(F)ccc3n(Cc3ccccc3)c2n1,-53.8
19,CCC1CCCCN1Cc1nc(Cc2ccccc2Cl)no1 (stereo not shown),4.88
20,CCOc1ccc(-c2cn3ccccc3n2)cc1,-1.48
21,CCOC(=O)C1CCN(CC(O)COc2ccc(C(=O)CC)cc2)CC1.Cl (stereo not shown),-49.5
22,Cc1cccc(NC(=O)NC2CC3CCC(C2)N3Cc2ccco2)c1 (stereo not shown),-8.04
23,C=CCNC(=O)c1sc(=S)n(-c2ccc(C(=O)OCC)cc2)c1N,2.24
24,Cn1c(Nc2ccccc2)nc2ccccc21,8.25
25,CCOC(=O)C1=NN(c2ccc(C)cc2)C2(S1)SC(C(C)=O)=C(C)N2c1ccccc1 (stereo not shown),8.85
26,CCC1=Nc2cc(C(=O)NCCCN3CCOCC3)ccc2Sc2ccc(Br)cc21,15.9
27,Cc1cccc(-n2c(C)nc3cc(C(=O)N4CCC5(CC4)OCCO5)ccc32)c1,-14.2
28,Cc1cc(C)c(NC(=O)CCCSc2nnc(N)s2)c(C)c1,-4.26

row,SMILES,"hERG current change (%, negative = inhibition) at 1uM [%]"
1,COC(=O)C1CCN(C(=O)/C=C/c2ccccc2)CC1,11.1
2,N#Cc1cccc(Nc2c3c(nc4ccccc24)CCC3)c1,-18
3,Cc1ncc(S(=O)(=O)c2ccccc2)c(-c2ccccc2Cl)n1,2.7
4,Cc1oc(CN2CCOCC2)cc1C(=O)O,7.66
5,O=C1N(C2CCCC2)C[C@@H]2C[C@@H](c3cccn3-c3ccccn3)N3CCC[C@@]123,-28.9
6,COc1cc(C(CCN2CCCC2)c2c(OC)cc(OC)c3c(C)cc(=O)oc23)cc(OC)c1OC (stereo not shown),-69
7,O=C(Nc1ncnc2sc3c(c12)CCCCC3)c1ccc(F)cc1,14.2
8,CCN1CCN(c2nc(-c3ccccn3)nc3ccccc23)CC1,-17.5
9,Cc1[nH]c(-c2ccc(F)cc2)cc1C(=O)N1CCN(c2ccccc2)CC1,-29
10,CCOC(=O)C1(CCCc2ccccc2)CCN(C(=O)CSC)CC1,3.88
11,CCOc1cccc2sc(N(CCCN(C)C)C(=O)Cc3ccccc3)nc12.Cl,-83.7
12,O=C(CN1CCOCC1)Nc1ccc(Br)cc1C(=O)c1ccccc1,-3.67
13,COc1ccc(C(CNC(=O)CN2C(=O)NC3(CCCC3)C2=O)N(C)C)cc1 (stereo not shown),13.2
14,CC(=O)c1ccc(N2CCN(C(=O)c3nn(Cc4ccccc4)c(=O)c4ccccc34)CC2)cc1,-72.9
15,COc1ccc(C(CCN2CCCCC2)c2c(O)cc(OC)cc2OC)cc1 (stereo not shown),-71.3
16,COc1ccc(NC(=O)/C=C/c2ccc(C)o2)cc1S(=O)(=O)N1CCOCC1,3.88
17,Cc1ccc(C(=O)N/C(=C\c2ccc(Cl)cc2)C(=O)NCCN2CCOCC2)cc1,-70.6
18,Cc1cc2oc(=O)cc(CN3CCN(Cc4ccc5c(c4)OCO5)CC3)c2cc1C,0.724
19,Cc1ccc(OCCC(=O)OCC(=O)NC(=O)NC2CCCCC2)cc1,14.2
20,CN(CC1CCCN(CCc2ccc(Cl)cc2)C1)C(=O)c1ccco1 (stereo not shown),11.1
21,CC(Nc1nc(N2CCNCC2)nc2ccccc12)c1ccccc1 (stereo not shown),-31.7
22,CS(=O)(=O)N1N=C(c2ccco2)CC1c1ccccc1Cl (stereo not shown),9.15
23,CCOc1ccc(/C(O)=C2/C(=O)C(=O)N(CCCN3CCOCC3)C2c2ccc(F)cc2)cc1C (stereo not shown),16.5
24,Cc1c(N(C)C)nc2ccccc2c1N.O=C(O)C(=O)O,-8.8
25,COC(=O)C1=COC(OC2OC(CO)C(O)C(O)C2O)C2C1C=CC2(O)CO (stereo not shown),5.93
26,O=C(O)CN1CCN(c2ncc(C(F)(F)F)cc2Cl)CC1,12.6
27,Cn1cnnc1SCC(=O)NCc1cccc(C(F)(F)F)c1,24.1
